Measurements published in the supplement of paper PMC6555819.

What was measured:
Experiment in all cases: PBM binding z-score (relative to random genomic background probes); higher = stronger binding; sequences stand for … in GC…GCGATTGACAGCGTAGAATGAAGG
[1] = test system: FXR:RXRa (NR concentration 270 nM, RXRa partner concentration 90 nM)
How it was run: (§1)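 Custom Agilent 4×180K protein-binding microarrays carried double-stranded probes, each with a 34-nt variable region. These regions held direct-repeat seeds, single-nucleotide variants, half-site ablations and random human genomic background sequences. Ligand-free nuclear receptor dimers were incubated on the arrays for 1 h, antibodies against each partner (one per run) detected binding, and scanned fluorescence was regression-normalized. Binding z-scores take the random background probes as reference.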

[2] = test system: LXRa:RXRa (NR concentration 270 nM, RXRa partner concentration 90 nM)
How it was run: as §1

[3] = test system: LXRa homodimer (NR concentration 270 nM)
How it was run: as §1

[4] = test system: LXRb:RXRa (NR concentration 270 nM, RXRa partner concentration 90 nM)
How it was run: as §1

[5] = test system: LXRb homodimer (NR concentration 270 nM)
How it was run: as §1

[6] = test system: PPARa:RXRa (NR concentration 270 nM, RXRa partner concentration 90 nM)
How it was run: as §1

[7] = test system: PPARg:RXRa (NR concentration 180 nM, RXRa partner concentration 90 nM)
How it was run: as §1

[8] = test system: PPARg:RXRa 270nM:90nM, anti-RXR (NR concentration 270 nM, RXRa partner concentration 90 nM)
How it was run: as §1

[9] = test system: PPARg:RXRa 30nM:10nM, anti-RXR (NR concentration 30 nM, RXRa partner concentration 10 nM)
How it was run: as §1

[10] = test system: PPARg:RXRa 90nM:30nM, anti-RXR (NR concentration 90 nM, RXRa partner concentration 30 nM)
How it was run: as §1

[11] = test system: PPARg:RXRa DBDmut IVT, anti-RXR (DBD mutation: RXRa K156A/R161A, NR concentration 270 nM, RXRa partner concentration 90 nM)
How it was run: as §1

[12] = test system: PPARg:RXRa IVT, anti-PPARg (NR concentration 270 nM, RXRa partner concentration 90 nM)
How it was run: as §1

[13] = test system: PPARg DBDmut:RXRa IVT, anti-PPARg (DBD mutation: PPARg1 K132A/R137A, NR concentration 270 nM, RXRa partner concentration 90 nM)
How it was run: as §1

[14] = test system: PPARg DBDmut IVT, anti-PPARg (DBD mutation: PPARg1 K132A/R137A, NR concentration 270 nM)
How it was run: as §1

[15] = test system: PPARg homodimer (NR concentration 180 nM)
How it was run: as §1

[16] = test system: PXR:RXRa (NR concentration 270 nM, RXRa partner concentration 90 nM)
How it was run: as §1

[17] = test system: PXR homodimer (NR concentration 270 nM)
How it was run: as §1

[18] = test system: RARa:RXR (NR concentration 270 nM, RXRa partner concentration 90 nM)
How it was run: as §1

[19] = test system: RARa homodimer (NR concentration 270 nM)
How it was run: as §1

[20] = test system: RARb:RXRa (NR concentration 270 nM, RXRa partner concentration 90 nM)
How it was run: as §1

| Sequence | PBM binding z-score [1] | PBM binding z-score [2] | PBM binding z-score [3] | PBM binding z-score [4] | PBM binding z-score [5] | PBM binding z-score [6] | PBM binding z-score [7] | PBM binding z-score [8] | PBM binding z-score [9] | PBM binding z-score [10] | PBM binding z-score [11] | PBM binding z-score [12] | PBM binding z-score [13] | PBM binding z-score [14] | PBM binding z-score [15] | PBM binding z-score [16] | PBM binding z-score [17] | PBM binding z-score [18] | PBM binding z-score [19] | PBM binding z-score [20] |
| --- | --- | --- | --- | --- | --- | --- | --- | --- | --- | --- | --- | --- | --- | --- | --- | --- | --- | --- | --- | --- |
| GCTAGCAGGCCATTTGGGTTACTCAATGACGGGC | -0.367 | -0.587 | -0.387 | -0.709 | -0.959 | 0.0439 | 0.457 | -0.378 | -0.68 | -0.152 | 0.933 | 0.903 | -0.422 | -0.474 | -0.558 | -0.229 | -0.482 | 0.178 | -0.714 | 0.189 |
| CCGACTGGGGCAAAGGTTACTATACTCAGTACGA | 1.1 | 1.13 | 0.145 | 1.83 | -0.765 | 4.86 | 10.7 | 8.89 | 8.85 | 9.45 | 4.92 | 5.73 | -0.179 | -0.335 | 1.41 | 1.93 | -0.04 | 3.21 | -0.0301 | 1.86 |
| CGAACTAGGTCATTGACAGGACGGTGAATAGTAA | 4.57 | 2.37 | 0.115 | 1.47 | -0.0948 | 4.67 | 7.41 | 6.31 | 3.36 | 5.61 | 8.29 | 8.22 | 1.89 | 0.528 | 0.985 | 1.12 | -0.168 | 1.81 | 0.0523 | 3.63 |
| TCTATAAGTTGAAGGGCAACCGACGAGTCCGTTT | 0.654 | 0.764 | -0.0358 | 0.57 | 0.00788 | 1.27 | 0.844 | 2.82 | 3.72 | 3.29 | 2.03 | 0.839 | 0.713 | 0.947 | 0.68 | 0.812 | 0.652 | 0.558 | 0.192 | 1.93 |
| CCGGCTAGGTCATGGTCAGCTAATCTACAGTATG | 3.61 | 2.64 | 0.191 | 1.89 | 0.207 | 3.42 | 1.86 | 2.4 | 0.212 | 1.38 | 3.44 | 2.65 | -0.0629 | -0.269 | 2.5 | 1.4 | -0.16 | 2.53 | 0.954 | 3.91 |
| CGTCAAAGTTCAAGGTATCGTAACAGAAAGCAGC | 5.48 | 5.39 | 2.28 | 3.16 | 1.03 | 4.38 | 3.83 | 4.59 | 1.75 | 3.38 | 0.378 | 1.35 | -0.37 | 0.459 | 2.03 | 3.81 | 1.91 | 3.09 | 1.17 | 4.93 |
| ATCGAAAGGTCGGGAGGTGAGTATACAGAAAGGC | 2.88 | 2.4 | 0.589 | 2.36 | 0.968 | 3.64 | 2.22 | 2.42 | 0.864 | 1.44 | 0.224 | 1.47 | 2.2 | 1.16 | 1.74 | 2.12 | 0.567 | 2.81 | 1.38 | 3.48 |
| CGTCCACGGTCAAAGGTCAGTGAAGAGATGACGG | 5.45 | 4.83 | 1.87 | 3.7 | -0.0177 | 5.49 | 7.71 | 7.46 | 5.82 | 7.93 | 1.1 | 3.94 | -0.461 | -0.195 | 6.23 | 4.9 | 0.288 | 7.25 | 2.09 | 5.01 |
| ATCTCTAGGTAAAGACAGTTCAGTGAATGCAAAT | 0.377 | 2.43 | 0.934 | 0.745 | 0.542 | 0.628 | 0.336 | 0.491 | 0.147 | 0.518 | 2.12 | 1.73 | 0.488 | 0.666 | 0.86 | 1.61 | 1 | 0.704 | 1.05 | 0.625 |
| ATATGTAGGTTACATCTGGGTCATTCAGGCTATG | 1.65 | 3.57 | 1.05 | 2.18 | 0.621 | 4.01 | 5.41 | 4.89 | 2.26 | 3.88 | 7.49 | 7.53 | 2.55 | 1.93 | 1.95 | 2.11 | 1.05 | 2.38 | 0.399 | 2.18 |
| TCTGCTAGGTCAGTTGGTCAGCTACCGAGCTGCC | 0.866 | 0.506 | -0.683 | -0.00907 | -0.0816 | 1.21 | 0.156 | 1.79 | 1.19 | 1.29 | 2.75 | 3.45 | 0.596 | 0.667 | -0.139 | 0.0735 | -0.891 | 0.438 | -0.931 | 3.14 |
| CGAACTAGGTCAGTGACAGGACAGTGAATAGTAA | 1.32 | 0.944 | -0.268 | 0.82 | -0.44 | 3.47 | 5.73 | 4.86 | 1.66 | 4.11 | 7.42 | 7.6 | 2.57 | 0.828 | 0.785 | 0.605 | 0.0765 | 1.03 | 0.459 | 3.11 |
| TTACCAAGGTGAGCTGACGTCGTTGATCCAACTC | -0.0042 | -0.397 | -0.855 | -0.446 | -0.946 | 0.149 | 0.0549 | 0.41 | -0.0176 | -0.026 | 0.771 | 1.43 | -0.733 | -0.641 | -0.886 | -0.363 | -0.913 | -0.1 | -1.03 | 0.866 |
| ACTAGCAGGCCAAGTTTGGGTCACTGAAACAAAG | 0.428 | 0.0569 | -0.409 | 0.671 | -0.515 | 1.52 | 0.0239 | 0.587 | -0.227 | -0.112 | 0.913 | 1.45 | -0.659 | -0.796 | 0.506 | 0.641 | -0.0145 | 1.25 | -0.321 | 2 |
